This is a sample that favours compounds with a hit; in the whole collection about 0.34% have one here.
Ba CapD inh: inhibitors of Bacillus anthracis CapD enzyme | z-score (test concentration not listed) | purified CapD enzyme, fluorescence intensity read-out; active compounds read low | 140,000 compounds, 0.23% hits; in the data active means z-score mostly below about -2.9, no sharp cut-off; inactive means mostly above about -1.9
AID504770: E. coli YBA685 growth inhibition, screen for V. cholerae RctB inhibitors; E. coli YBA685 rctB-dependent plasmid, OD600 growth, 3 h; active compounds read low; 130,000 compounds, 0.27% hits; z-score (concentration not given with the values); in the data active means z-score below about -2, passing the limit was not always enough
Hits are given with their value; 0 = inactive; - = not tested or not shown.

SMILES	Ba CapD inh	AID504770
Cc1ccc(CC(C#N)Sc2nnc(C)n2Cc2ccccc2)cc1 (configuration not stated)	-	0
Cc1ccc(C)n1-c1ccccc1C1C=NNC1=O (configuration not stated)	-4.14	0
CCOc1ccc(-c2nnc(-c3ccc(Br)cc3)o2)cc1OCC	-	0
CCNc1ccc([N+](=O)[O-])cc1	-4.5	-
C/C(N)=C(/C#N)C(=O)CSc1nnc(SCC(=O)/C(C#N)=C(\C)N)s1	-	0
CC1=CC(=O)C(Br)=CC1=O	0	-
COc1cccc(Nc2cc(C)nc3ccccc23)c1	-	0
Cc1ccc(S(=O)(=O)N(C)C2CCN(Cc3ccc(C(C)C)cc3)C2)cc1[N+](=O)[O-] (configuration not stated)	0	-
CCOC(=O)c1cccc(O)c1O	-2.7	0
C=C1c2cccc(O)c2C(O)=C2C(=O)C3(O)C(O)=C(C(N)=O)C(=O)C(N(C)C)C3C(O)C12 (configuration not stated)	0	-6.9
CN1C(=O)/C(=C/c2cccn2C(C)(C)C)C(=O)NC1=S	-4.5	0
Cc1ccc(CN(C)C(=O)C2CC(=O)N(c3ccc4c(c3)OCCO4)C2)o1 (configuration not stated)	-	0
Cc1ccc(S(=O)(=O)c2nc(C)oc2N(C)C)cc1	-3	0
C=CCn1cnc2c1c(=O)[nH]c(=O)n2C	0	0
CCCN(CCC)C(=O)Nc1cccc(F)c1	0	0
COc1ccc(S(=O)(=O)Nc2cc(C(=O)Nc3ccc(F)c(F)c3)ccc2N2CC3CC(C2)c2cccc(=O)n2C3)cc1 (configuration not stated)	0	-
Cc1ccnc(NS(=O)(=O)c2ccc(N=Cc3c(O)n(C)c(=O)n(C)c3=O)cc2)n1	-	0
Cc1oc2cc3oc(=O)c(CC(=O)NCCc4ccccc4)c(C)c3cc2c1C	0	0
Cc1ccc2oc(=O)c3cc(C(=O)NCCN(C)C)sc3c2c1	0	0
COCCCNC(=O)CSc1nc(NCC2CCCO2)c2ccccc2n1 (configuration not stated)	0	-
CCOc1cc2c(cc1OCC)C1C(C(=O)N3CCCCC3)c3ccccc3C(=O)N1CC2 (configuration not stated)	-5.9	0
Cc1ccc2nsnc2c1C	0	-
CC(=O)Nc1ccc(N/C(C)=C/C(=O)c2cccnc2)cc1	-4.1	0
COc1ccc(C2CCCCC2)cc1	0	0
O=S1(=O)C=C(SCCN2CCCCC2)c2ccccc21	0	0
SMILES	Ba CapD inh	AID504770
CCN(CC)C(=O)COc1ccc2c(CC(=O)O)coc2c1	-	-2.6
Cc1ccc(S(=O)(=O)/C=C/C#N)cc1	0	-4.8
CC(=O)Oc1cncc(C(=O)O)c1	0	0
CSCCC(C(=O)O)N1C(=O)/C(=C/c2ccc(O)cc2)SC1=S (configuration not stated)	-4	0
COc1cc2[nH]c(=S)n(N(C(C)=O)C(C)=O)c(=O)c2cc1OC	-13	0
Cc1cc(C(F)(F)F)c2c(n1)sc1c(O)cc(=O)[nH]c12	0	-
COc1cc2[nH]c(=S)n(C3CC3)c(=O)c2cc1OC	0	0
CCCN(CCC)C(=O)Cn1c(=O)n(CCC(=O)NCCc2ccccc2)c(=O)c2ccccc21	0	0
Clc1ccc(N2CCCCC2)nn1	0	0
Cc1sc2c(c1C)CSC(C(=O)Oc1cccnc1)=C2	0	0
O=C1CC(C(=O)OCc2ccccc2)N1 (configuration not stated)	0	0
CCn1cc(C(=O)O)c(=O)c2cc(F)c(N3CCN(C(=S)NC(=O)c4c(-c5ccccc5)noc4C)CC3)cc21	0	0
CCN(CC)/N=N/c1[nH]nc2nc(C)cc(C)c12	0	-7.55
O=C1NC(=O)C2C1Sc1[nH]c(=O)sc1C2c1ccco1 (configuration not stated)	-4.1	0
CN(C)/C=C/C=C1C(=O)CCCC1=O	0	0
O=C(C1CCCCC1)N1CCCCCCC1	0	0
CN(C)/C=C/C=C1\CCCC1=O	-9	0
CCOC(=O)COc1ccc2c(c1)OCO2	0	0
Cc1ccc(S(=O)(=O)c2ccc(C(=O)O)cc2[N+](=O)[O-])cc1	0	-
CCOC(=O)c1sc(N)c(C#N)c1COC(=O)CNC(=O)c1ccccc1	-	0
CN(CCO)c1cc(N2CCCCCC2)c2nonc2c1[N+](=O)[O-]	0	-
CC(C)(C)c1nn2cnnc2n(NC(=O)Nc2cccc(Cl)c2)c1=O	-	-3.5
Cc1cc(/N=C/C=C2\N(C)c3ccccc3C2(C)C)n(CCC#N)n1	-4.4	0
CCN(CC)C(=O)COc1ccc2ccc(=O)oc2c1	-	0
O=C(Nc1cccnc1)c1cc(-c2ccccc2Cl)nc2ccccc12	0	-
SMILES	Ba CapD inh	AID504770
C/C(N)=C(/C#N)C(=O)CSc1n[nH]c(-c2cccs2)n1	-	0
S=c1[nH]c2ccc(Cl)cc2o1	-	-2
CCCCN(CCCC)S(=O)(=O)c1cc2c(c([N+](=O)[O-])c1)-c1c(cc(S(=O)(=O)N(CCCC)CCCC)cc1[N+](=O)[O-])C2=O	0	-
CCOC(=O)c1cc2ccccc2cc1O	0	0
CCc1nc(CN2CCN(c3ccc(F)cc3)CC2)c(C)[nH]1	-1.83	0
CSc1cccc(N2C(=O)C=CC2=O)c1	0	-2.15
N#CSC(C#N)Cc1ccccc1 (configuration not stated)	0	-6.45
O=C1c2cc(OCCOCCO)ccc2-c2ccc(OCCOCCO)cc21	0	-
Cc1noc(C)c1COc1cccc(C(=O)N2CCCSC2=Nc2ccccc2)c1	-	0
O=S(=O)(Nc1ncccn1)c1ccccc1	0	0
CN1C(=O)C(=Cc2cccn2C(C)(C)C)C(=O)N(C)C1=S	0	0
c1ccc(-c2cccc(-c3ccccn3)n2)nc1	0	0
COC(=O)C(=C/C=C/c1cccs1)C(=O)OC	0	0
O=C(NCCNc1ccc([N+](=O)[O-])cn1)NNC(=O)c1ccc([N+](=O)[O-])o1	-5.1	-
CN(C)/C=C/C(=N)SCc1c(F)cccc1Cl	-3.79	0
CCOC(=O)c1sc(NC(=O)c2cccc(OC)c2)nc1-c1ccccc1	0	0
Clc1ccc(Cn2cc(-c3nc4ccccc4o3)cn2)c(Cl)c1	0	-
Cc1cc(C)n2cc(CNc3ccc(N4CCCC4=O)cc3)nc2n1	-	0
C=CCn1c(O)c(C=Nc2ccccc2)sc1=S	0	0
O=C(O)c1cn(C2CC2)c2cc(N3CCN(C(=S)S)CC3)c(F)cc2c1=O	0	-8.3
O=C(NC1=NCCS1)c1cc2c(s1)CCC2	0	-2.35
CCc1ccc(N2C(=O)c3sc4nnc(C)c(=O)n4c3C2=O)cc1	-2.1	-
CCOC(=O)c1[nH]c(=O)[nH]c1COC(=O)CNC(=O)c1ccccc1	-6.1	0
O=C(c1ccccc1)c1ccco1	-	0
O=C(CSc1nc(NCc2ccco2)c2ccccc2n1)c1ccccc1	0	-
SMILES	Ba CapD inh	AID504770
O=C1C=CC(=O)N1c1ccc2ccccc2c1	-	0
Cc1cc(C(F)(F)F)c(C(=O)O)cn1	0	0
O=C(CC1OC(=O)c2ccccc21)N/N=C/c1cc(Cl)cc(Cl)c1 (configuration not stated)	0	-
CSc1ccc(N2C(=O)C=CC2=O)cc1	0	0
Cc1ccc(C(=O)OCC(=O)c2ccccc2)s1	-	0
CCOC(=O)C1=C(N)n2c(s/c(=C/c3ccco3)c2=O)=C(C(=O)OCC)C1c1ccco1 (configuration not stated)	-4.2	0
CC(C)N(C(=O)CSc1n[nH]c(-c2cccs2)n1)C(C)C	-	-4
